In the library only some 11% were active in any assay of this set; here they are far more common.
JMJD2A Tudor – JMJD2A Tudor domain (human) inhibition; AlphaScreen JMJD2A-Tudor / H3K4me3 peptide binding; O75164; Potency, µM (top dose mostly 114 µM), inactives show at the top dose activity change, negative = inhibition, most hits filed as inhibitors; 4.4% of 390,000 active; note: potency is the fitted concentration of half-maximal effect; % is set by controls: 0 for no effect and ±100 for the full control effect; nearly all actives have a fitted effect of over 50% in size
BAZ2B inh – inhibitors of human BAZ2B bromodomain. Q9UIF8. AlphaScreen BAZ2B-H3K14Ac peptide displacement. Potency, µM (doses to about 114 µM), for the others: at the top dose activity change, negative = inhibition, hits mostly inhibitors. 4.4% of 360,000 active; note: potency is the fitted concentration of half-maximal effect; % is set by controls: 0 for no effect and ±100 for the full control effect; nearly all actives have a fitted effect of over 60% in size
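Compounds, titrated to a top concentration of 110 uM, were incubated 30 min at room temperature with preformed BAZ2B/acetyl-K14 H3 peptide complex (50 nM each). Proximity signal was measured by AlphaScreen after 20 min with beads.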
L3MBTL1 inh – blocks human L3MBTL1 | Q9Y468 | AlphaScreen L3MBTL1–H3K9me1 peptide binding | Potency, µM (highest dose often 57.1 µM), inactives show top-dose activity, negative = inhibition, most hits filed as inhibitors | 0.66% of 230,000 active | AID 485360; note: potency is the fitted concentration of half-maximal effect; % is set by controls: 0 for no effect and ±100 for the full control effect; nearly all actives have a fitted effect of over 60% in size
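Read-out is AlphaScreen signal from streptavidin donor and nickel chelate acceptor beads (10 ug/mL final each) bridging L3MBTL1 (50 nM) and biotinylated K9-monomethylated H3(1-15) peptide (75 nM), after 30 min compound exposure at room temperature.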
PI5P4Ka inh – inhibitors of human PI5P4K alpha. P48426. PI5P4Kalpha enzyme, ADP-Glo luminescence, 60 min; hits give low values. max response, %. 1.2% of 330,000 active. AID 652105; active = max response of -50% or lower; inconclusive = between -30% and -50%; inactive = -30% or higher; note: value at the top dose of about 77 µM; % is set by controls: 0 for no effect and ±100 for the full control effect
Target sequence (P48426 whole entry, looked up): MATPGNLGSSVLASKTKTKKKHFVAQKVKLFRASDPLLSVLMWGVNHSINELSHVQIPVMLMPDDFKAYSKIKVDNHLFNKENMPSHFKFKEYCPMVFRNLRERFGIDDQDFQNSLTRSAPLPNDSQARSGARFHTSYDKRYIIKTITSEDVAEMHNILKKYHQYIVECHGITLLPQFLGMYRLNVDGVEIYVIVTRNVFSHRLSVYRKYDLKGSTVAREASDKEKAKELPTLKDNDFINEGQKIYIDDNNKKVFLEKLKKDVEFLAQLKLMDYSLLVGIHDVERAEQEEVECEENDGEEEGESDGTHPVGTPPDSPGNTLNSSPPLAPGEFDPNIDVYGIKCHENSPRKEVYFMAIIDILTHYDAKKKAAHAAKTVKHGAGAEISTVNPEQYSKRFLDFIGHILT
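Quantitative HTS of the MLSMR library against PI5P4Kalpha with substrate. ATP added last at 5 microM final; room temperature, 60 minutes. Remaining ATP depleted, ADP converted and read as luminescence.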
G9a inh – inhibitors of human histone lysine methyltransferase G9a; 8.8% of 350,000 active; Q96KQ7; G9a H3K9 monomethylation, AlphaScreen, 2 h; Potency, µM (doses to about 102 µM), for the others: top-dose activity, negative = inhibition, actives largely listed as inhibitors; AID 504332; note: potency is the fitted concentration of half-maximal effect; % is set by controls: 0 for no effect and ±100 for the full control effect; nearly all actives have a fitted effect of over 75% in size
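AlphaScreen read-out: biotin-H3K9 peptide (500 nM) methylation by 20 nM enzyme with 20 uM SAM, 2 h at room temperature after 15 min compound preincubation; anti-monomethyl H3K9 antibody plus donor/acceptor beads, 10 min dark.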
HP1b binding inh – inhibitors of HP1-beta chromodomain binding to methylated histone tails | AlphaScreen HP1-beta / biotin-H3K9me3 peptide binding | Potency, µM (titrated, usually from 114 µM), inactives show top-dose activity change, negative = inhibition, hits mostly inhibitors | 0.56% of 390,000 active; note: potency is the fitted concentration of half-maximal effect; nearly all actives have a fitted effect of over 70% in size
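AlphaScreen: HP1-beta (50 nM) preformed 30 min with biotin-H3(1-18)K9me3 peptide (50 nM) in PBS pH 7.4, 0.01% Tween-20. Compound added for 30 min at RT, then streptavidin donor/nickel chelate acceptor beads (10 ug/mL) for 30 min.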
Active calls of the source: *; ? = inconclusive; · = no result shown; [ ] = another dose, or the depositor's remark. Unless noted, calls come from the whole dose curve; as a rule, active = well fitted inhibition curve with a large enough effect; inconclusive = small, poorly fitted or top-dose-only effect; inactive = no such curve, though single readings can be large or run the other way.

SMILES | JMJD2A Tudor | BAZ2B inh | L3MBTL1 inh | PI5P4Ka inh | G9a inh | HP1b binding inh
CCCC(=O)NNC(=O)CC(=O)Nc1ccccc1C(=O)O | -13% | -21% | 4% | -1 | 50µM* | 4%[57 µM]
Cc1cc(F)ccc1NC(=O)CCn1nc(C)c(S(=O)(=O)N2CCCCC2)c1C | -12% | -2% | · | · | -11%[59 µM] | 3%
Brc1ccc(Nc2nc(-c3cccnc3)cs2)cc1 | -22% | -15% | 6% | -10 | 32µM* | 31%
CCn1c(C(=O)NCCCN2CCc3ccccc3C2)cc2sccc21 | ? | ? | -5% | · | ? | 2%
COc1ccc(CCNC(=O)c2ccc3c(c2)N(Cc2ccccc2F)C(=O)c2ccccc2S3(=O)=O)cc1OC | -19% | -13% | · | · | 7.9µM* | 26%
CC(C(=O)Nc1ccc(S(N)(=O)=O)cc1)N1CCc2ccccc21 (stereo not given) | -28% | -36% | -7% | -3 | 79µM* | -4%
CCOc1ccc(NC(=O)CN2C(=O)C(c3ccccc3)=NC23CCCCCC3)cc1 | -12% | 19% | · | · | 11%[59 µM] | 74%
COc1cccc(C(=S)N2CCCC2)c1OC | -2% | 5% | -4% | -11 | 8.9µM* | ?
OCCCNc1nc(-c2ccccc2)nc2c1oc1ccccc12 | -9% | ? | 2% | 4 | 50µM* | 1%
Cc1ccccc1C(=O)NC(=S)Nc1cccc(NC(=O)C(C)C)c1 | ? | -11% | 0% | -4 | 8.9µM* | 20%
CC(C)(C)OC(=O)N1CCC(NC(=O)c2[nH]cnc2C(=O)Nc2ccon2)CC1 | -23% | 56µM* | -1% | -2 | 11%[0.501 µM] | 63%
CC1CCN(C(=O)CSc2nc(-c3ccccc3)no2)CC1 | 25% | 19% | · | · | 0%[59 µM] | 92%
Cc1ccc(N(CCC(=O)N2CCOCC2)S(=O)(=O)c2ccccc2)cc1 | -1% | -2% | 0% | -3 | 0.71µM* | 31%
O=C(Nc1cc(N2CCOCC2)ncn1)NC1(C(F)(F)F)Oc2ccccc2O1 | 89µM* | -1% | 22%[11.4 µM] | -19 | 2.2µM* | 19%
CCNc1nc(NCC)nc(N/N=C/c2ccc(N(C)C)cc2)n1 | ? | 45µM* | ? | 1 | 50µM* | -21%
N#C/C(=C/c1ccc(C(=O)O)cc1)C(=O)NCc1ccccc1 | -12% | -4% | 12% | · | ? | 17%
C/C(=N\NC(=O)c1ccc(OC2OCCOC2Oc2ccc(C(=O)N/N=C(\C)c3ccncc3)cc2)cc1)c1ccncc1 (stereo not given) | -33% | -16% | 5% | 0 | 13µM* | -24%
O=C1N=C(N2CCOCC2)S/C1=C/c1cccs1 | -7% | 2%[57.1 µM] | -2% | · | 5%[12.7 µM] | -5%
O=C(CN1CCN(c2ccc(Cl)cc2)CC1)Nc1ccc(F)cc1F | -3% | 6% | · | · | 8%[59 µM] | 53%
CCC(=O)NNc1nc2c(C)cccc2s1 | -8% | · | · | 0 | ? | 30%
COC(=O)c1sccc1NC(=O)CN(C)NS(=O)(=O)c1ccc([N+](=O)[O-])cc1 | 56µM* | -12% | -2% | -15 | -20%[59 µM] | -1%
COc1cccc(/C=N/NC(=O)c2oc3nc(-c4ccccc4)cc(-c4ccco4)c3c2N)c1 | -10% | -20% | -13% | -7 | 32µM* | 37%
c1nc(N2CCOCC2)c2cc(-c3ccoc3)ccc2n1 | · | · | · | · | 3%[0.501 µM] | ·
Cc1[nH]nc2c1C(c1ccc(F)cc1)C(C#N)=C(N)O2 (stereo not given) | -18%[11.4 µM] | · | -5% | -23 | -2%[59 µM] | 34%
CCc1cccc(NC(=O)c2cc3c(=O)[nH]c4ccccc4c3n2C)c1 | -25% | · | · | · | -20%[59 µM] | 12%
Cc1ccccc1NC(=O)c1sc2nc3c(cc2c1N)CCCC3 | 5% | 9% | · | · | -5%[59 µM] | 46%
